Calls of active or inactive are those of the source. Rule for the calls: active = hit-call score of the fitted dose curve at least 0.9, where 1 is the maximum; inactive = score below 0.9.
Legend:
[1] = read-out: Transforming growth factor beta 1 (TGFb1), TGFB1 (gene 7040); assay: BSK_KF3CT_TGFb1: BioMAP Diversity Plus: KF3CT Assay for Transforming growth factor beta 1 (TGFb1) Biomarker Activity (AID 2283072); details: primary human keratinocytes with fibroblasts; actives raise or lower the signal
In short: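 Signal changes in either direction, relative to DMSO, define activity here. TGF-b1 is read by ELISA from a human keratinocyte-fibroblast co-culture 24 h post-dose.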

[2] = read-out: C-C motif chemokine 2 (Homo sapiens) (UniProt P13500); assay: BSK_KF3CT_MCP1: BioMAP Diversity Plus: KF3CT Assay for Monocyte Chemoattractant Protein 1 (MCP1/CCL2) Biomarker Activity (AID 2283073); details: primary human keratinocytes with fibroblasts; actives raise or lower the signal
In short: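 KF3CT skin co-culture (keratinocytes/foreskin fibroblasts), 24 h post-dose; MCP-1 by ELISA; gain/loss of signal fit bidirectionally vs DMSO baseline.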

[3] = read-out: urokinase plasminogen activator (uPA), PLAU (gene 5328); assay: BSK_KF3CT_uPA: BioMAP Diversity Plus: KF3CT Assay for urokinase plasminogen activator (uPA) Biomarker Activity (AID 2283075); details: primary human keratinocytes with fibroblasts; actives raise or lower the signal
In short: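 Primary human keratinocyte/foreskin fibroblast co-culture exposed to chemical; uPA measured by ELISA at 24 h. Bidirectional fit versus DMSO, with parallel SRB total-protein staining for cytotoxicity.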

[4] = read-out: CD40, CD40 (gene 958); assay: BSK_LPS_CD40: BioMAP Diversity Plus: LPS Assay for CD40 Biomarker Activity (AID 2283076); details: primary human HUVEC with PBMC; actives raise or lower the signal
In short: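 ELISA readout of CD40 in HUVEC/PBMC co-culture (BSK_LPS system), 24 h post-dosing; bidirectional curve fit, DMSO baseline; parallel SRB total-protein staining for cytotoxicity.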

[5] = read-out: E-selectin (Homo sapiens) (UniProt P16581); assay: BSK_LPS_Eselectin: BioMAP Diversity Plus: LPS Assay for Eselectin Biomarker Activity (AID 2283077); details: primary human HUVEC with PBMC; actives raise or lower the signal
In short: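 ELISA readout of E-selectin, 24 h post-dose, HUVEC + PBMC co-culture (LPS system). Gain or loss of signal vs DMSO baseline, bidirectional fit.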

[6] = read-out: Interleukin-8 (IL8), CXCL8 (gene 3576); assay: BSK_LPS_IL8: BioMAP Diversity Plus: LPS Assay for Interleukin-8 (IL8) Biomarker Activity (AID 2283078); details: primary human HUVEC with PBMC; actives raise or lower the signal
In short: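 HUVEC + PBMC co-culture, LPS-activated; test chemicals dosed, IL-8 read by ELISA at 24 h. Bidirectional curve fit vs DMSO baseline (gain or loss of signal).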

[7] = BSK_LPS_SRB: Viability Assessment in the BioMAP Diversity Plus: LPS Assay (AID 2283079); details: primary human HUVEC with PBMC;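 note: total protein by sulforhodamine B absorbance as a cytotoxicity measure; measured one day after compound addition; fitted in both directions against DMSO so loss or gain of signal counts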
In short: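 HUVEC + PBMC co-culture, LPS-stimulated; compound 24 h. 10% TCA fix, 0.1% SRB stain, A560. Bidirectional fit vs DMSO.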

[8] = read-out: Interleukin-1 alpha (IL1a), IL1A (gene 3552); assay: BSK_LPS_IL1a: BioMAP Diversity Plus: LPS Assay for Interleukin-1 alpha (IL1a) Biomarker Activity (AID 2283080); details: primary human HUVEC with PBMC; actives raise or lower the signal
In short: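 HUVEC/PBMC co-culture, LPS system; 24 h after dosing; IL-1a by ELISA; gain or loss of signal fitted bidirectionally vs DMSO baseline.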

[9] = read-out: Monocyte Chemoattractant Protein-1 (MCP1), CCL2 (gene 6347); assay: BSK_LPS_MCP1: BioMAP Diversity Plus: LPS Assay for Monocyte Chemoattractant Protein-1 (MCP1) Biomarker Activity (AID 2283081); details: primary human HUVEC with PBMC; actives raise or lower the signal;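 for AC50: secreted MCP-1 protein quantified by ELISA in culture supernatant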
In short: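 ELISA read-out of MCP-1 after 24 h chemical dosing of a human umbilical vein endothelial cell/peripheral blood mononuclear cell co-culture stimulated with LPS. Gain or loss of signal fitted relative to DMSO controls.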

[10] = BSK_LPS_PGE2: BioMAP Diversity Plus: LPS Assay for Prostaglandin E2 (PGE2) Biomarker Activity (AID 2283082); details: primary human HUVEC with PBMC; actives raise or lower the signal;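 for AC50: secreted prostaglandin E2 measured by ELISA in LPS-stimulated co-culture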
In short: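 Endpoint derived from bidirectional curve fitting versus DMSO of ELISA-measured PGE2 in LPS-stimulated human primary vascular co-culture (HUVEC with PBMC) harvested at 24 h.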

[11] = read-out: Macrophage colony-stimulating factor (MCSF), CSF1 (gene 1435); assay: BSK_LPS_MCSF: BioMAP Diversity Plus: LPS Assay for Macrophage colony-stimulating factor (MCSF) Biomarker Activity (AID 2283083); details: primary human HUVEC with PBMC; actives raise or lower the signal
In short: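 HUVEC + PBMC co-culture (human primary), 24 h post-dose; M-CSF by ELISA; gain/loss of signal fitted bidirectionally vs DMSO baseline.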

[12] = read-out: Tumor necrosis factor (Homo sapiens) (UniProt P01375); assay: BSK_LPS_TNFa: BioMAP Diversity Plus: LPS Assay for Tumour Necrosis Factor alpha (TNFa) Biomarker Activity (AID 2283085); details: primary human HUVEC with PBMC; actives raise or lower the signal
In short: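 Primary human vascular co-culture of HUVEC and PBMC; TNFa ELISA 24 h after treatment, analysed as increase or decrease relative to DMSO control.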

[13] = read-out: Vascular cell adhesion molecule 1 (VCAM1), VCAM1 (gene 7412); assay: BSK_LPS_VCAM1: BioMAP Diversity Plus: LPS Assay for Vascular cell adhesion molecule 1 (VCAM1) Biomarker Activity (AID 2283086); details: primary human HUVEC with PBMC; actives raise or lower the signal
In short: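 Primary human vascular co-culture (umbilical vein endothelium plus PBMC) stimulated with LPS received chemical; 24 h later VCAM-1 was read by ELISA. Overt cytotoxicity was assessed by sulforhodamine B staining of parallel cultures at the same time point.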

[14] = read-out: CD38, CD38 (gene 952); assay: BSK_SAg_CD38: BioMAP Diversity Plus: SAg Assay for CD38 Biomarker Activity (AID 2283087); details: primary human HUVEC with PBMC; actives raise or lower the signal
In short: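 Fluorescence ELISA of cell-surface CD38 served as the read-out, with either increase or decrease fitted against DMSO controls. Cells were a human umbilical vein endothelium plus PBMC co-culture under SEB/TSST-1 stimulation, measured 24 h after dosing.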

[15] = read-out: CD40, CD40 (gene 958); assay: BSK_SAg_CD40: BioMAP Diversity Plus: SAg Assay for CD40 Biomarker Activity (AID 2283088); details: primary human HUVEC with PBMC; actives raise or lower the signal
In short: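 HUVEC/PBMC co-culture, 24 h post-dose; CD40 by ELISA, fluorescence intensity; bidirectional fit vs DMSO negative control.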

[16] = read-out: CD69, CD69 (gene 969); assay: BSK_SAg_CD69: BioMAP Diversity Plus: SAg Assay for CD69 Biomarker Activity (AID 2283089); details: primary human HUVEC with PBMC; actives raise or lower the signal;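 for AC50: cell surface CD69 protein quantified by ELISA with fluorescence detection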
In short: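 Endothelial/PBMC co-culture; chemical added; 24 h incubation; CD69 ELISA with fluorescence detection; bidirectional fit vs DMSO.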

[17] = read-out: Monocyte Chemoattractant Protein-1 (MCP1), CCL2 (gene 6347); assay: BSK_SAg_MCP1: BioMAP Diversity Plus: SAg Assay for Monocyte Chemoattractant Protein-1 (MCP1) Biomarker Activity (AID 2283090); details: primary human HUVEC with PBMC; actives raise or lower the signal
In short: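 MCP-1 levels in the endothelial–PBMC SAg co-culture were quantified by ELISA at 24 h post-dosing; both increases and decreases versus DMSO scored. Cytotoxicity monitored by SRB total protein in parallel cultures.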

[18] = read-out: E-selectin (Homo sapiens) (UniProt P16581); assay: BSK_SAg_Eselectin: BioMAP Diversity Plus: SAg Assay for Eselectin Biomarker Activity (AID 2283091); details: primary human HUVEC with PBMC; actives raise or lower the signal
In short: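 E-selectin ELISA readout at 24 h post-dosing in human umbilical vein endothelial cell/PBMC co-culture; gain or loss of signal fitted relative to DMSO baseline.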

[19] = read-out: Matrix Metallopeptidase 9 (MMP9), MMP9 (gene 4318); assay: BSK_KF3CT_MMP9: BioMAP Diversity Plus: KF3CT Assay for Matrix Metallopeptidase 9 (MMP9) Biomarker Activity (AID 2283074); details: primary human keratinocytes with fibroblasts; actives raise or lower the signal;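 for AC50: MMP9 protein level quantified by ELISA in the co-culture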
In short: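 Human keratinocyte and foreskin fibroblast co-culture exposed to chemicals for 24 h; MMP9 biomarker measured by ELISA, bidirectional fitting relative to DMSO; cytotoxicity tracked by SRB total protein staining in parallel cultures.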

[20] = read-out: Tissue Factor, F3 (gene 2152); assay: BSK_LPS_TissueFactor: BioMAP Diversity Plus: LPS Assay for Tissue Factor Biomarker Activity (AID 2283084); details: primary human HUVEC with PBMC; actives raise or lower the signal
In short: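 HUVEC/PBMC co-culture, LPS-activated; CD142 ELISA read 24 h post-dose; bidirectional curve fit vs DMSO negative control.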

Measured: AC50

Tumor necrosis factor (Homo sapiens), sequence (P01375 whole entry, looked up): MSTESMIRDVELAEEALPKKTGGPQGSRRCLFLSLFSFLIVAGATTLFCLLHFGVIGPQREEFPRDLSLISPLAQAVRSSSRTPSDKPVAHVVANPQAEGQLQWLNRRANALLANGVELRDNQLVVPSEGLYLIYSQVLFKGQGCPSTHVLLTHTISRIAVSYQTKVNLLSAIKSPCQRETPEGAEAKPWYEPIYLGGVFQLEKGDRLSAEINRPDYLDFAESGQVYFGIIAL
E-selectin (Homo sapiens), sequence (P16581 whole entry, looked up): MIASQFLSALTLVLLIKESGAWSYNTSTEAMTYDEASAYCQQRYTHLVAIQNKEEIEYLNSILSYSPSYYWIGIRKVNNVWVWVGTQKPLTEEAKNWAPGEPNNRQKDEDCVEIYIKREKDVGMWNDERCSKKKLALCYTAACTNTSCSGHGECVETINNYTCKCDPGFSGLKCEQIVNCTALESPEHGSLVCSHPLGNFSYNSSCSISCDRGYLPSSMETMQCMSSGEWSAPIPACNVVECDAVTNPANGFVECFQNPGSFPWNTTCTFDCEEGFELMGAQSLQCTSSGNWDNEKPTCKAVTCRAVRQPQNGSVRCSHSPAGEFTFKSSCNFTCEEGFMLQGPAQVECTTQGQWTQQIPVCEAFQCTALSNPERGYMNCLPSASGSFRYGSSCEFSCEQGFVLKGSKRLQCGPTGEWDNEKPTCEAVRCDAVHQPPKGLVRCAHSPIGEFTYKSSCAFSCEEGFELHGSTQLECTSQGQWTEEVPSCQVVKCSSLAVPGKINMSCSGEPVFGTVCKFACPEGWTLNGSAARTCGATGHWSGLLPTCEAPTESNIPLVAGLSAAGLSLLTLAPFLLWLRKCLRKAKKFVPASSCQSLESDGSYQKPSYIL

Cc1ccc2nc3sc(=O)sc3nc2c1
active: [4] 4.27 µM | [5] 8.18 µM | [7] 3.67 µM | [8] 7.83 µM | [9] 6.93 µM | [10] 1.2 µM | [13] 7.61 µM | [14] 6.68 µM | [15] 6.41 µM | [18] 8.11 µM
inactive: [1] | [2] | [3] | [6] | [11] | [12] | [16] | [17]

OCCCCO
not listed: [1] | [2] | [20]
inactive: all other assays above

CCOP(=S)(OCC)OP(=S)(OCC)OCC
active: [13] 20 µM | [14] 31.8 µM | [16] 30.1 µM | [18] 35.4 µM
not listed: [20]
inactive: all other assays above

CCOP(=O)(OCC)SCCSCC
not listed: [20]
inactive: all other assays above

CCOC(=O)CC(=O)CCl
active: [4] 20 µM | [6] 31.9 µM | [8] 31.1 µM | [9] 26.1 µM | [10] 29 µM | [11] 20 µM | [12] 34.9 µM | [13] 7.27 µM | [14] 24.6 µM | [15] 20 µM | [16] 27 µM | [17] 20 µM | [18] 20 µM
inactive: [1] | [2] | [19] | [3] | [5] | [7]

CCCCN(CCCC)C(=S)[S-].CCCCN(CCCC)C(=S)[S-].[Ni+2]
not listed: [2] | [20]
inactive: all other assays above

CC(C)N(C(=O)CCl)c1ccccc1
active: [1] 20 µM | [2] 11.1 µM | [19] 29.6 µM | [3] 33.3 µM | [4] 13.9 µM | [5] 25.4 µM | [6] 20 µM | [7] 20 µM | [8] 5.56 µM | [9] 27.3 µM | [11] 20 µM | [12] 26 µM | [13] 18 µM | [14] 20 µM | [15] 27.5 µM | [16] 20 µM | [17] 27.9 µM | [18] 20 µM
inactive: [10]

CN(C)C(=S)S
not listed: [2]
inactive: all other assays above

N#CCCC(Br)(C#N)CBr (configuration not stated)
active: [1] 11.3 µM | [2] 20 µM | [19] 20 µM | [3] 23.9 µM | [4] 8.78 µM | [5] 20 µM | [6] 26.7 µM | [7] 20 µM | [8] 11.7 µM | [9] 11 µM | [11] 10.6 µM | [12] 13 µM | [13] 9.05 µM | [14] 10.2 µM | [15] 11.2 µM | [16] 17 µM | [17] 20 µM | [18] 20 µM
inactive: [10]

— PubChem BioAssay (EPA / NIEHS)
